RE007 growth inh: less growth of the S. pombe RE007 Vpr strain. S. pombe RE007 Vpr strain, BacTiter-Glo ATP luminescence, 24 h. Potency, µM (titrated, usually from 92.2 µM), for the others: top-dose activity change, negative = less growth, actives largely listed as inhibitors. 360,000 compounds, 0.21% hits; active = well fitted falling curve with a large enough effect; inconclusive = small, poorly fitted or top-dose-only effect; inactive = no such curve, though single readings can be large or run the other way; also: potency is read from the fitted curve at half-maximal effect; % is scaled to controls: 0 for no effect and ±100 for the full control effect; nearly all actives have a fitted effect of over 50% in size
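Fission yeast strain RE007, carrying one chromosomally integrated HIV-1 vpr copy, was seeded at OD 0.01 in PMG+AL medium with 23 nL pinned compound. After 24 h at 30 °C and 99% humidity, viability was read by BacTiter-Glo luminescence.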
Giardia FBPA inh: Giardia lamblia aldolase inhibition; Potency, µM (highest dose often 59.6 µM), inactives show at the top dose activity, negative = inhibition, most hits filed as inhibitors; 290,000 compounds, 0.71% hits; purified Giardia FBPA; A8B2U2; also: potency is read from the fitted curve at half-maximal effect; % is scaled to controls: 0 for no effect and ±100 for the full control effect; nearly all actives have a fitted effect of over 55% in size
Target sequence (A8B2U2 whole entry, looked up): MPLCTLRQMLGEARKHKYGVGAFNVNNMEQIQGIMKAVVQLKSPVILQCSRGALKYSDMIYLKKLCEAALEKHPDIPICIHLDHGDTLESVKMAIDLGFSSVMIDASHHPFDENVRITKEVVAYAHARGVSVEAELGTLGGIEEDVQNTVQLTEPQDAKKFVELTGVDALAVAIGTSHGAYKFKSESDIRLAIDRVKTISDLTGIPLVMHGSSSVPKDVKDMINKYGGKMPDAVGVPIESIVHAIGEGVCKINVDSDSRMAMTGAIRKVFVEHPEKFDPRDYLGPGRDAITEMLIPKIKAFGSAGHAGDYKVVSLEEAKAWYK
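Giardia FBPA (40 nM reagent) was preincubated 10 min at RT with compound (up to 57.5 uM final), then substrate plus GAPDH/TPI/NAD/arsenate coupling system with diaphorase/resazurin was added; resorufin fluorescence (525/598 nm) was read after 20 min.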
Shiga toxin inh: Shiga toxin inhibition; 290,000 compounds, 9.2% hits; Vero cells, Shiga toxin protein synthesis inhibition reporter; inhibition, % at 38.7 µM; AID 2315; in the data active = inhibition mostly above about 28%, no sharp cut-off; inactive = mostly below about 43%; also: 0% is about no effect
Tb PYK inh: blocks Trypanosoma brucei pyruvate kinase; Q57TT1; TbPYK enzyme, Kinase-Glo Plus ATP luminescence, 45 min; Potency, µM (titrated, usually from 76.8 µM), for the others: top-dose activity, negative = inhibition, hits mostly inhibitors; 410,000 compounds, 0.12% hits; AID 624173; also: potency is read from the fitted curve at half-maximal effect; % is scaled to controls: 0 for no effect and ±100 for the full control effect; nearly all actives have a fitted effect of over 50% in size
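TbPYK + substrate in 50 mM TEA pH 7.2, 100 mM KCl, 10 mM MgCl2, 0.05% BSA, 0.01% Tween-20; cpd pinned; ADP 130 uM final; 45 min RT; Kinase-Glo Plus 10 min; luminescence endpoint.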
LmPK inhibitor: inhibitors of Leishmania mexicana pyruvate kinase. Q27686. purified LmPK, Kinase-Glo ATP luminescence, 1 h. 290,000 compounds, 0.37% hits. Potency, µM (titrated, usually from 57.5 µM), without a hit: at the top dose activity change, negative = inhibition, most hits filed as inhibitors; also: potency is read from the fitted curve at half-maximal effect; % is scaled to controls: 0 for no effect and ±100 for the full control effect
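ATP generated from ADP (0.1 mM) and PEP (0.5 mM) by 0.1 nM LmPK over 1 h at room temperature (pH 7.2 imidazole buffer) was detected by coupled luciferase luminescence. Values were normalized to uninhibited and no-enzyme wells.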
Cycloheximide cs: affects cycloheximide protein synthesis inhibition readout, counter-screen | cell reporter, cycloheximide protein synthesis inhibition counterscreen | max response, % | 300,000 compounds, 12% hits; in the data active = max response mostly above about 13%, no sharp cut-off; inactive = mostly below about 14%; also: read at 38.3 µM for the half of the compounds with a filed dose; 0% is about no effect
Numbers without * were called inactive; ? = inconclusive; / = not tested or not shown; + = active, no number; [ ] = dose if it differs, or a comment. This is one part of a sample in which hits are shown more often than they occur. Unless noted, calls follow the shape of the dose curve; as a rule, active = well fitted curve in the direction sought with a large enough effect; inconclusive = small, poorly fitted or top-dose-only effect, or another doubt; inactive = no such curve, though single readings can be large; an effect the other way counts as inactive or inconclusive.

SMILES	RE007 growth inh	Giardia FBPA inh	Shiga toxin inh	Tb PYK inh	LmPK inhibitor	Cycloheximide cs
O=C(NCCc1cccc(Cl)c1)c1cccs1	-4%	-11%	101*	-1%	-1%	67*
CCC1CSC(Nc2ccc(C(=O)/C=C/c3cccc(C)c3)cc2)=N1 (stereo unspecified)	1%	0%	-2	1%	-5%	13*
O=C(CCc1ccc(S(=O)(=O)N2CCOCC2)cc1)OCc1nc2ccccc2s1	-5%	1%	109*	1%	2%	73*
Cc1ccc2nc(NC(=O)CSc3nccn3Cc3ccc(Cl)cc3)sc2c1	/	/	/	-2%	/	/
Cc1cc(CN(C)C(=O)c2cc(COc3ccc4ncccc4c3)on2)on1	12%	-2%	3	-1%	1%	6
COc1ccc(-c2csc(NC(=S)NC(=O)c3cc4ccccc4o3)n2)cc1Br	-8%	-30%	18	7%	0%	14*
O=C(NCCc1ccccc1)NC1CCCCC1	12%	0%	52*	-6%	-3%	39*
N=C1/C(=C\c2coc3ccccc3c2=O)C(=O)N=C2SC(c3ccncc3)=NN12	14µM*	1%	-4	-23%	-4%	-2
CC(=O)Nc1ccc(S(=O)(=O)NCCc2csc3nc(-c4ccc(Cl)cc4)nn23)cc1	/	/	/	1%	/	/
CCOc1ccc(NC(=O)Cn2nc3c(cc2=O)CC(C)CC3)cc1 (stereo unspecified)	/	/	/	2%	/	/
O=C1NC(=Nc2ccccc2)c2c1cccc2[N+](=O)[O-]	/	-27%	21	4%	3%	19*
c1ccc(CNc2ncncc2-c2ccoc2)cc1	/	-8%	/	/	/	/
COCCCNCCCOc1ccc(C)cc1Br	-4%	?	-3	28%	-3%	-4
CCOc1ccccc1NS(=O)(=O)c1cccs1	-12%	14µM*	1	4%	2%	-3
CC1=CC(=O)C=C(C)C1=NOS(=O)(=O)c1ccccc1	?	4µM*	11	5%	3%	27
COc1cc(Cl)ccc1OCc1cc(C(=O)N(C)C2CC(C)(C)NC(C)(C)C2)no1	-2%	/	-3	-11%	0%	-2
COc1ccccc1-c1cc2ccccc2[nH]1	-29%	-1%	69*	1%	1%	38*
CN(C)c1ccc(NC(=S)NC23CC4CC(CC(C4)C2)C3)cc1	-6%	3%	52*	0%	6%	44*
CCOC(=O)c1ccc(NC(=O)Nc2ccccn2)cc1	-4%	-2%	61*	6%	-8%	24*
FC(F)Sc1ccc(N=C2NN=C(c3ccc4c(c3)OCCO4)CS2)cc1	-2%[3.69 µM]	2%	47*	/	-1%	25*
CCOc1ccc(-n2c(=O)c3c(C)c(C)sc3n(Cc3c(F)cccc3Cl)c2=O)cc1	/	/	/	0%	/	/
Cn1c(CN2CCN(C(=O)c3ccccc3Cl)CC2)nc2cc([N+](=O)[O-])ccc21	2%	-4%	-6	3%	7%	-4
Cc1cc(NC(=O)COC(=O)c2cccc(S(=O)(=O)N3CCOCC3)c2)no1	9%	3%	1	-1%	-2%	-3
COc1ccc(CCNC(=O)C2CC(c3c(Cl)cccc3Cl)=NO2)cc1 (stereo unspecified)	-20%	-1%	-4	0%	0%	9
CC(=C/c1ccccc1)/C=N/n1c(-c2ccncc2)n[nH]c1=S	-4%	14%	-12	?	0%	-2
SMILES	RE007 growth inh	Giardia FBPA inh	Shiga toxin inh	Tb PYK inh	LmPK inhibitor	Cycloheximide cs
CC(C)CN1CCc2nc(Nc3ccc(F)cc3F)ncc2C1	/	/	/	-4%	/	/
Clc1ccc(-c2cn3c(n2)-c2ccccc2C3)cc1Cl	2%	-21%	64*	-2%	25µM*	40*
Cc1ccc(NC(=O)c2nc[nH]c2C(=O)NCCCNC(=O)c2[nH]cnc2C(=O)Nc2ccc(C)cc2)cc1	-3%	/	/	-4%	/	/
O=[N+]([O-])c1ccc2nc(C(O)C(O)c3nc4ccc([N+](=O)[O-])cc4[nH]3)[nH]c2c1 (stereo unspecified)	5%	-16%	/	-3%	15%	22*
Cc1cccc(-c2nc3c4ccccc4n(CC(=O)Nc4cccc(F)c4)c(=O)n3n2)c1	/	/	/	1%	/	/
NC(CO)c1csc(NC(=O)Nc2cccc(Cl)c2)n1 (stereo unspecified)	4%[18.4 µM]	/	/	-8%	/	/

Source: PubChem
